Data on 8 compounds can be found in PubChem BioAssay (NCATS).

Molecules are shown by their SMILES. Inconclusive results are not listed. Activity calls are given as the source filed them. Unless noted, the call rests on the fitted dose curve; in most records, active means well fitted inhibition curve with a large enough effect; inconclusive means small, poorly fitted or top-dose-only effect; inactive means flat fitted curve, though single readings scatter.

Test [1] is described as follows: qHTS drug screen for cell cycle checkpoint inhibitors in PARPi-resistant BRCA-mutant ovarian cancer cell lines. (AID 1963452; calls by dose curve). Particulars: PEO1/OlaR viability, CellTiter-Glo luminescence, 96 h, stronger effect = lower value. In a few lines: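 PEO1, PEO4 and PEO1/OlaR ovarian cancer cells, 600 per well, exposed 96 h at 37C to a dilution series. Viability read by CellTiter-Glo luminescence, normalized to DMSO and empty wells; activity summarized as Z-AUC.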
A general note: Quantitative high-throughput screening tests each substance at several concentrations.

The nature of test [2]: qHTS for identification of novel therapeutic agents for treatment of microphthalmiaassociated transcription factor (MiT) renal cell carcinoma (RCC) (AID 1963991). Particulars: CellTiter-Glo, 48 h, stronger effect = lower value. In a few lines: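 Three TFE3-fusion RCC cell lines (UOK109, UOK124, UOK145), 500 cells/well, were exposed to the 1912-compound MIPE 4.0 library for 48 hours at 37 C. Viability was read by CellTiter-Glo luminescence, normalised to DMSO (100%) and empty wells (0%), with 11-concentration curve fits.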

Test [3] relates to 3D7. As to the kind of experiment: qHTS profiling for inhibitors of Plasmodium falciparum proliferation (AID 504749). Further: nearly all actives have a fitted effect of over 60% in size. Further: potency means the concentration at half of the fitted maximal effect.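 On activity, negative = inhibition: 0% = DMSO vehicle and full inhibition = artemisinin control.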 Particulars: P. falciparum in erythrocytes, SYBR Green DNA, 72 h; series mostly up to 28.7 µM. In a few lines:
(§1)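 Infected RBCs, 0.3% parasitemia/2.5% Hct final; cpd 72 h, 37 C, 5% CO2; lysis buffer with saponin/triton/SYBR Green I, o/n RT dark; FI 485/535; norm. to artemisinin (0.29 uM) and DMSO.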

In test [4] the test system is AA1029. Described as above. Particulars: P. falciparum in erythrocytes, SYBR Green DNA, 72 h; series mostly up to 28.7 µM. In a few lines:
as §1

Test [5] deals with AS120. The description is as above. Particulars: P. falciparum in erythrocytes, SYBR Green DNA, 72 h; series mostly up to 28.7 µM. In a few lines: as §1
For test [6], the system named is ATS189. Described as above. Particulars: P. falciparum in erythrocytes, SYBR Green DNA, 72 h; series mostly up to 28.7 µM. In a few lines: as §1
Test [7] relates to ATS95. Described as above. Particulars: P. falciparum in erythrocytes, SYBR Green DNA, 72 h; series mostly up to 28.7 µM. The method in brief:
as §1

Test [8] deals with C2A. The description is as above. Particulars: P. falciparum in erythrocytes, SYBR Green DNA, 72 h; series mostly up to 28.7 µM. In a few lines: as §1
Test [9] relates to CP185. Described as above. Particulars: P. falciparum in erythrocytes, SYBR Green DNA, 72 h; series mostly up to 28.7 µM. In a few lines: as §1
The test system of test [10] is CP191. The test is described as above. Particulars: P. falciparum in erythrocytes, SYBR Green DNA, 72 h; series mostly up to 28.7 µM. In a few lines:
as §1

Test [11] relates to CP192. The test is described as above. Particulars: P. falciparum in erythrocytes, SYBR Green DNA, 72 h; series mostly up to 28.7 µM. In a few lines: as §1
Test in test [12]: as above
Particulars: P. falciparum in erythrocytes, SYBR Green DNA, 72 h. The method in brief: as §1

Test [13] concerns 7G8. The description is as above. Particulars: P. falciparum in erythrocytes, SYBR Green DNA, 72 h; series mostly up to 28.7 µM. In a few lines: as §1
Setting [14] is: measured here: PEO1 parental Z-AUC.
[15] abbreviates: TFE3-RCC UOK109 viability, measured here: UOK109 Z-AUC.
Where [16] appears, read: TFE3-RCC viability, measured here: UOK124 Z-AUC.
[17] abbreviates: TFE3-RCC viability, measured here: UOK145 Z-AUC.
Where [18] appears, read: at 28.7 µM (top of the series), parasite line A.
[19] abbreviates: at 28.7 µM (top of the series), parasite line B.

With `Oc1ccc(C2CNCCc3c2cc(O)c(O)c3Cl)cc1` (stereo not given), the Z-AUC in test [1] was 1.23 (inactive); in [1] (setting [14]) it was 1.1; in test [1] (measured here: PEO4 Z-AUC), 1. The z-score in test [2] (setting [15]) came to 0.257; in test [2] (setting [16]), 0.218; in [2] (setting [17]), 0.231. Also, the Potency result in test [3], in [4], in test [5], in test [6], in test [7] and in test [8] was “inactive” throughout. Moreover, the Potency result in test [9], in test [10] and in [11] was “inactive” in each case.

In the case of `CCc1ccc(CCOc2ccc(CC3SC(=O)NC3=O)cc2)nc1` (stereo not given), the values for the Z-AUC in test [1], in test [1] (setting [14]) and in test [1] (measured here: PEO4 Z-AUC) were 0.827 (inactive), 0.268 and 0.973, respectively. Also, the values for the z-score in test [2] (setting [15]), in test [2] (setting [16]) and in test [2] (setting [17]) were 1.53, 0.584 and 0.551, respectively. In addition, the figures for the activity, negative = inhibition in [12] (setting [18]) and in [12] (setting [19]) were 8.32% (inactive) and 6.57% (inactive), respectively. The Potency result in test [3], in test [13], in test [4], in test [5], in test [6] and in [7] was “inactive” in each case. Besides, the Potency result in test [8], in [9], in test [10] and in test [11] was “inactive” in each case.

On to `CCCCNc1cc(C(=O)O)cc(S(N)(=O)=O)c1Oc1ccccc1`, for which the Z-AUC is -0.665 (inactive) in test [1], 0.995 in test [1] (setting [14]) and 0.519 in test [1] (measured here: PEO4 Z-AUC). Moreover, the z-score in test [2] (setting [15]) was 0.772; in test [2] (setting [16]) it was 0.679; in test [2] (setting [17]) it was -1.8. For the same compound, the activity, negative = inhibition in test [12] (at 12.8 µM (top of the series), parasite line A) is -5.15% (inactive); in test [12] (at 12.8 µM (top of the series), parasite line B), 8.34% (inactive). For the same compound, the Potency result in test [3], in test [13], in [4], in test [5], in test [6] and in test [7] was “inactive” each time. Besides, the Potency result in test [8], in [9], in test [10] and in test [11] was “inactive” in each case.

`C1COC(NC(C2CC2)C2CC2)=N1`: the Z-AUC is -0.361 (inactive) in test [1], -0.558 in [1] (setting [14]) and -0.616 in test [1] (measured here: PEO4 Z-AUC). The figures for the z-score in [2] (setting [15]), in test [2] (setting [16]) and in test [2] (setting [17]) were 0.422, 0.218 and 0.0437, respectively. Also, the Potency in test [12] (parasite line A) is 7.94 µM (active); in [13], 12.6 µM (active); in [5] it was 12.6 µM (active). Besides, the Potency entry in test [3], in test [6], in test [9] and in [11] was “inactive” each time.

Consider `O=C(O)[C@@H](c1ccc(OCc2ccc3ccccc3n2)cc1)C1CCCC1`, for which the Z-AUC in test [1] was 1.02 (inactive); in test [1] (setting [14]) it was 0.403; in test [1] (measured here: PEO4 Z-AUC), 0.552. Also, the figures for the z-score in test [2] (setting [15]), in [2] (setting [16]) and in [2] (setting [17]) were 0.431, 0.636 and 0.202, respectively.

In the case of `CC(C)(C)OC(=O)CN(Cc1ccc(Cl)cc1)Cc1ccc([N+](=O)[O-])s1`, the figures for the Z-AUC in test [1], in test [1] (setting [14]) and in test [1] (measured here: PEO4 Z-AUC) were 0.709 (inactive), 0.527 and 0.345, respectively. Also, the z-score was determined as 0.406 in test [2] (setting [15]), 0.354 in test [2] (setting [16]) and 0.158 in test [2] (setting [17]).

Regarding `NC[C@H](O)c1ccc(O)c(O)c1`, the Z-AUC in test [1] is -0.408 (inactive); in [1] (setting [14]), -0.854; in test [1] (measured here: PEO4 Z-AUC), -0.505. Moreover, the z-score in test [2] (setting [15]) was 0.441; in test [2] (setting [16]), 0.472; in [2] (setting [17]) it was 0.785. In addition, the activity, negative = inhibition in test [12] (setting [18]) is 5.08% (inactive); in test [12] (setting [19]), 9.63% (inactive). The Potency result in test [3], in test [13], in test [4], in [5], in test [6] and in [7] was “inactive” in each case. The Potency result in test [8], in test [9] and in [10] was “inactive” in each case.

Take `CC(c1cc2ccccc2s1)N(O)C(N)=O` (stereo not given): the figures for the Z-AUC in test [1], in test [1] (setting [14]) and in test [1] (measured here: PEO4 Z-AUC) were -0.588 (inactive), -0.0331 and -0.638, respectively. Also, the z-score in test [2] (setting [15]) stood at 0.403; in [2] (setting [16]), 0.701; in test [2] (setting [17]) it was 0.104. The activity, negative = inhibition in test [12] (setting [18]) is 3.01% (inactive); in test [12] (setting [19]), -4.79% (inactive). In addition, the Potency entry in test [3], in test [13], in test [4], in test [6], in test [7] and in test [8] was “inactive” in each case. In addition, the Potency entry in test [9], in test [10] and in test [11] was “inactive” throughout.
